# MEKK2 WT-MEK5: raises or lowers MEK5 binding to wildtype human MEKK2 PB1 domain; Q9Y2U5; bead flow cytometry, Alexa488-MEK5 binding to MEKK2 WT; actives lie on both sides; binding response (% of control), % at 10 µM; 1.1% of 290,000 active; in the data active = binding response below about 67% or above about 130%
# MEKK2 mut-MEK5: signal of MEK5 binding to mutant human MEKK2 PB1 domain | bead flow cytometry, Alexa488-MEK5 binding to MEKK2 mutant | percent response, % at 10 µM | 0.35% of 290,000 active; in the data active = percent response above about 24%, passing the limit was not always enough
# CRFR2-BP antag: antagonists of CRF-binding protein/CRF-R2 receptor complex; inhibition, % at 11.8 µM; AID 588475; 0.59% of 350,000 active; HEK293 CRF-R2/CRF-BP, CRF-induced calcium fluorescence;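 active = inhibition of the ligand-induced calcium signal above about 50% at the single tested concentration, limit read from the data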
# CRFBP-R2 agonist: CRF-BP/CRF-R2 complex agonism | activation, % at 13.2 µM | HEK293 CRF-R2/CRF-BP, calcium dye fluorescence (FLIPR); percent of saturating CRF peptide response | 0.46% of 350,000 active | AID 588473;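 active = activation of at least 50%, plus an integration ratio under a set limit after plate pattern correction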;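 also: plate controls were neutral control wells without compound for no effect and CRF at EC100 for full effect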
# MEKK3 PB1 HTS: MEKK3-MEK5 PB1 interaction, increase or decrease; Q99759; bead-based flow cytometry, Alexa488-MEK5 binding to MEKK3; actives lie on both sides; 0 = blocked by unlabeled MEK5, 100 = vehicle; binding response (% of control), % at 10 µM; 1.4% of 290,000 active;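 active = binding response more than 3 SD above or below the average of its plate-row segment, actives on both sides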;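 also: Alexa488 bead fluorescence after subtracting the streptavidin-only scavenger bead signal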
# ABCB6 inh MLPCN: inhibitors of human ABC transporter ABCB6. Q9NP58. K562-ABCB6 porphyrin accumulation, flow cytometry, 1 h; stronger effect = lower value. fluorescence ratio to DMSO, % at 10 µM. 0.19% of 360,000 active;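 active = fluorescence ratio to DMSO below 75%, the collection mean minus 3 SD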;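 also: signal is porphyrin accumulated inside mitochondria; 100% equals median channel fluorescence of DMSO control wells; lower ratio means ABCB6 inhibition with less porphyrin fluorescence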
# Target sequence (Q9NP58 whole entry, looked up): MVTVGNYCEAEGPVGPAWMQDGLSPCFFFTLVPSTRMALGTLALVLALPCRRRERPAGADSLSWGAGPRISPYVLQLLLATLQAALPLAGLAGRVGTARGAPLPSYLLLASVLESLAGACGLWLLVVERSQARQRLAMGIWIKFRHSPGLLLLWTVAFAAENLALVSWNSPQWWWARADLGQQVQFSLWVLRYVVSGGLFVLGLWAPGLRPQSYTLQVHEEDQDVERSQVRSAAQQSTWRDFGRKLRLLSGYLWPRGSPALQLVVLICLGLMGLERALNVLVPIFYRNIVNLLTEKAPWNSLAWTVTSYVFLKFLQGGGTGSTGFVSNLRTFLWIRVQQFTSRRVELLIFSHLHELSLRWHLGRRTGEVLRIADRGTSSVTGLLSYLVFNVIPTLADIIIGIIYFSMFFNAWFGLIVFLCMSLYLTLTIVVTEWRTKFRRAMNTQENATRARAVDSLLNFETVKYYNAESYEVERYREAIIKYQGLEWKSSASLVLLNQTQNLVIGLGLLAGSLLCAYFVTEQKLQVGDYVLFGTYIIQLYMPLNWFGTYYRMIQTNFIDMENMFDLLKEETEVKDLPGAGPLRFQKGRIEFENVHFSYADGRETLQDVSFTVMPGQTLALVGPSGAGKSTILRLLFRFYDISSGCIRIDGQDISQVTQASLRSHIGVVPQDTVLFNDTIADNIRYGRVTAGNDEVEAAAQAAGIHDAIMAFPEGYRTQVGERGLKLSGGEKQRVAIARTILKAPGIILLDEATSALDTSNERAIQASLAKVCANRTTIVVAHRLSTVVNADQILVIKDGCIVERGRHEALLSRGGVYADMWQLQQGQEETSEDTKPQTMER
# MEKK2wt confirm: raises or lowers MEK5 binding to wildtype human MEKK2, retest; shares compounds with MEKK3 PB1 HTS; bead flow cytometry, Alexa488-MEK5 binding to MEKK2 WT; actives lie on both sides; binding response (% of control), % at 10 µM; 2.4% of 5,900 active; in the data active = binding response below about 16% or above about 210%; inactive = in between
# MEKK2mut-MEK5: signal of MEK5 binding to mutant human MEKK2, retest; shares compounds with MEKK3 PB1 HTS; bead flow cytometry, Alexa488-MEK5 binding to MEKK2 mutant; percent response, % at 10 µM; 2% of 5,900 active; in the data active = percent response mostly above about 71%, no sharp cut-off; inactive = mostly below about 38%;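 also: higher means compound restores mutant binding toward wildtype level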
# MEKK3 confirm: MEKK3-MEK5 PB1 inhibition, single concentration confirmation; shares compounds with MEKK3 PB1 HTS; bead flow cytometry, Alexa488-MEK5 binding to MEKK3; stronger effect = lower value; binding response (% of control), % at 10 µM; 1.8% of 5,900 active;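 active = binding response below 72% of control, or above a set upper limit, though filed actives all read lower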;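 also: 100% = DMSO only wells and 0% = binding blocked by excess unlabeled MEK5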
# The depositor's hits bear a star; . = no result given; [ ] = dose if it differs, or a comment. An excerpt weighted towards active compounds, which were near 2.9% of everything screened.
SMILES,MEKK2 WT-MEK5,MEKK2 mut-MEK5,CRFR2-BP antag,CRFBP-R2 agonist,MEKK3 PB1 HTS,ABCB6 inh MLPCN,MEKK2wt confirm,MEKK2mut-MEK5,MEKK3 confirm
CC(=O)Oc1ccc(C(=O)[C@H]2[C@H]3C(=O)N(c4cccc5ccccc45)C(=O)[C@H]3[C@@H]3C=CC=NN32)cc1,101,0,-9,4,179*,107,101,2,103
CN1CCc2c(sc3c2C(=O)NC(c2ccc(-c4cccc(Cl)c4)o2)N3)C1 (stereo not drawn),170*,42,-22,16,82,105,127,48,104
CCC(=C(c1ccc(O)cc1)c1ccc(OCCN(C)C)cc1)c1ccccc1,.,.,-6,6,.,102,.,.,.
CCN1C(=O)C2C(c3ccc(O)c(OC)c3)NC(C)(C(=O)OC)C2C1=O (stereo not drawn),94,-6,-7,-1,96,97,.,.,.
COc1ccc(C(CCNCc2ccc(N(C)C)cc2)c2ccccc2OC)cc1 (stereo not drawn),148*,22,-3,0,108,95,142,18,105
COc1ccc(NC(=O)CC2C(=O)N(c3ccccc3)C(=O)N2CCc2cccs2)cc1 (stereo not drawn),102,0,-1,-1,149*,103,105,5,105
CCCCC1(CC(=O)OC)C(=O)N(c2ccccc2)N(c2ccccc2)C1=O,107,2,7,-5,138*,100,102,-6,103
O=C(c1ccc(Cl)c(S(=O)(=O)N2CCCCC2)c1)N1CCN(Cc2ccccc2)CC1,106,2,-1,-1,103,85,.,.,.
CCOc1ccc2nc(N(CCCN(C)C)C(=O)c3ccc(S(=O)(=O)N4CCc5ccccc5C4)cc3)sc2c1,168*,20,-18,4,103,103,176,39,102
COCCCNC(=O)c1oc2ccc(S(=O)(=O)N3CCOCC3)cc2c1C,99,-1,-22,1,99,96,.,.,.
Cc1ccc(NC(=O)N2CCCC2C(=O)Nc2nnc(C(C)C)s2)cc1 (stereo not drawn),108,5,1,0,101,96,.,.,.
O=C(c1cc2nc(-c3ccccc3)cc(-c3ccccc3)n2n1)N1CCCC1,94,-3,-40,0,102,87,.,.,.
OC(c1ccccc1)(c1ccccc1)C1CCN(CCCOc2cccc(OC(F)(F)F)c2)CC1,.,.,.,.,.,99,.,.,.
CCCC(=O)N1CCC1(C)C(=O)NS(=O)(=O)c1ccc(F)cc1F (stereo not drawn),.,.,.,.,.,88,.,.,.
Cc1oc(-c2ccccc2F)nc1CS(=O)(=O)CC(=O)NCCCN1CCc2ccccc2C1,149*,21,-12,-1,113,101,132,11,105
CC1CN(C(=O)COC(=O)Cc2c(Cl)cccc2Cl)CC(C)O1 (stereo not drawn),.,.,5,1,.,98,.,.,.
CC(=O)c1cccc(NC(=O)CN(C)S(=O)(=O)c2ccc3c(c2)CC(C)N3C(C)=O)c1 (stereo not drawn),109,4,-9,0,107,100,.,.,.
COc1ccc(-c2noc(CCC(=O)NCC3CCCO3)n2)cc1OC (stereo not drawn),107,1,18,-2,105,94,.,.,.
CCOC(=O)CC(NC(=O)c1cc2cccc(OC)c2oc1=O)c1cccc([N+](=O)[O-])c1 (stereo not drawn),102,0,5,0,135*,100,102,1,104

# Screens (PubChem BioAssay)
